From PubChem BioAssay (NCATS) come the findings set out here.

Records with an inconclusive call do not appear. The source made the active and inactive calls. Unless noted, calls follow the shape of the dose curve; as a rule, active = well fitted curve in either direction with a large enough effect (not every such curve was filed as active); inconclusive = small, poorly fitted or top-dose-only effect, or another doubt; inactive = flat fitted curve, though single readings scatter.

A short description of test [1]: AP1 Signaling Pathway (AID 357).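 Also: ME-180 reporter cells stimulated with EGF at its EC50 level; % is scaled to controls: 0 for no effect and ±100 for the full control effect.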 The settings on record: ME-180 AP-1-bla reporter, EGF-induced, beta-lactamase ratio, 5 h; at 17.2 µM (top of the series) unless noted. In a few lines:
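A ratiometric CCF4 readout (405 nm excitation; 460 and 530 nm emission) quantified AP-1-driven beta-lactamase in ME-180 cells after 5 h with compound and EC50 EGF; AC50 values were derived for activators and inhibitors.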

Test [2] in a line: Stat Signaling Pathway (AID 446).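 Also: ME-180 cervical cancer cells given 40 pM IL-6 alongside compound; SIE-controlled beta-lactamase reporter measured as 460/530 nm FRET emission ratio; % is scaled to controls: 0 for no effect and ±100 for the full control effect.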 The settings on record: ME-180 (cervical carcinoma) SIE beta-lactamase reporter, IL-6 stimulated, 5 h; at 17.2 µM (top of the series) unless noted. A digest of the protocol:
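Emission at 460 and 530 nm (excitation 405 nm) reports SIE-controlled beta-lactamase in ME-180 cells. Cells received compound with 40 pM IL-6 for 5 hrs at 37 C; data scaled between 300 pM IL-6 and 125 nM JAK-inhibitor controls.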

Test [3] deals with Glucocorticoid receptor (Homo sapiens) (UniProt P04150). Put plainly: GR-GFP Redistribution (AID 450;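 active = compounds whose dose series gives a full or clear partial fitted curve of increased nuclear translocation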; also: potency is read from the fitted curve at half-maximal effect).
Test [4] has the same target. Put plainly: GR-EFC Redistribution (AID 451; calls by dose curve; also: potency is read from the fitted curve at half-maximal effect). The settings on record: CHO-K1 GR-EFC translocation, beta-gal luminescence, 2 h. A digest of the protocol: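 CHO-K1 cells expressing nuclear EA and GR-ED fragments of b-gal; compounds titrated up to 46 uM final, 2 h at 37 C. GR nuclear translocation read as complemented b-gal luminescence after 1 h RT detection.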
Test [5] has as its target Mitogen-activated protein kinase 10 (Mus musculus) (UniProt Q61831). Put plainly: JNK3 AlphaScreen Assay (AID 530).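 Also: kinase came from lysate of stimulated human HepG2 cells; signal reports phosphorylation of biotinylated GST-cJun 1-79 at Ser73 with 10 µM ATP; % is scaled to controls: 0 for no effect and ±100 for the full control effect.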 A digest of the protocol:
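Activity was read by AlphaScreen after JNK3-containing HepG2 lysate (cytokine pre-activated) phosphorylated biotinylated GST-cJun with 10 uM ATP at room temperature. Phospho-Ser73 cJun antibody with Protein-A acceptor beads provided detection.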
(Alpha assays give light when donor and acceptor beads are brought close together.)

The target in test [6] is 3',5'-cyclic-AMP phosphodiesterase 4B (Homo sapiens) (UniProt Q07343). Put plainly: qHTS Assay for Inhibitors of PDE-IV (AID 607; active = well fitted activation curve with a large enough effect in the main read-out, with a control signal flat, not every such curve was filed as active; also: % of control where 0% means no effect). A digest of the protocol: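 The readout is membrane depolarisation from a cAMP-sensing CNG channel, detected with a potential dye at ex 535/em 590. Cells were HEK293-derived (endogenous PDE-IV) at 1000 cells/well, titrated up to 22.9 uM final.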
(qHTS replaces the single test concentration by a dilution series.)

The target in test [7] is Cytochrome P450 3A4 (Homo sapiens) (UniProt P08684). Put plainly: qHTS Assay for Inhibitors and Substrates of Cytochrome P450 3A4 (AID 884; active = well fitted curve in the direction sought with a large enough effect; an effect the other way counts as inactive or inconclusive; also: % is scaled to controls: 0 for no effect and ±100 for the full control effect; nearly all actives have a fitted effect of over 50% in size). A digest of the protocol: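 Luminescent readout of luciferin produced by CYP3A4 (20 nM) dealkylation of Luciferin-PPXE, 25 uM (its KM). NADPH-driven reaction ran 60 min at RT after 10 min compound preincubation; data scaled to 57 uM ketoconazole as 100% inhibition.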

A short description of test [8]: Confirmation and Secondary Assay for Modulators of Hemoglobin Beta Chain Splicing at IVS2 654 locus (AID 910; active = well fitted curve in the direction sought with a large enough effect; an effect the other way counts as inactive or inconclusive;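 also: HeLa cells stably carrying EGFP split by mutant beta-globin IVS2-654 intron; % of control where 0% means no effect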). A digest of the protocol: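 HeLa cells stably expressing EGFP interrupted by β-globin IVS2-654 intron, seeded overnight in Opti-MEM/2% FCS, then treated 2 days at 37 °C. Restored splicing read as total peak GFP intensity per well by laser scanning cytometry (488 nm excitation, 500–520 nm emission); 500 nM antisense PNA as control.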

Test [9] has as its target Ubiquitin carboxyl-terminal hydrolase 1 (Homo sapiens) (UniProt O94782). Put plainly: Inhibitors of USP1/UAF1: Pilot qHTS (AID 504865; active = well fitted curve in the direction sought with a large enough effect; an effect the other way counts as inactive or inconclusive; also: potency is read from the fitted curve at half-maximal effect; nearly all actives have a fitted effect of over 35% in size). A digest of the protocol: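 Enzyme-free wells gave the negative control, while test wells held 1nM USP1/UAF1 preincubated with compound for 15 min at room temperature. Ub-Rho at 150nM final started the reaction, and fluorescence at 480/540 nm was recorded kinetically.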

Test [10] addresses Estrogen receptor (Homo sapiens) (UniProt P03372). As to the kind of experiment: qHTS assay for small molecule agonists of estrogen receptor alpha signaling (AID 588514; calls by dose curve;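 also: 0% = vehicle only and 100% = reference agonist; nearly all actives have a fitted effect of over 70% in size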). A digest of the protocol: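 EC50 and efficacy came from Hill fits of beta-lactamase reporter signal (CCF4 dye, 2 h at room temperature) scaled between DMSO and 20 nM 17-beta-estradiol. Agonist mode: HEK293 ER-alpha-UAS-bla cells in charcoal/dextran-stripped serum medium, 18 h compound exposure at 37 C.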

Test [11] deals with Androgen receptor (Homo sapiens) (UniProt P10275). As to the kind of experiment: qHTS assay for small molecule antagonists of androgen receptor signaling (AID 588516; active = well fitted curve in the direction sought with a large enough effect in the signal ratio, with a control signal flat, not every such curve was filed as active; the % refers to the signal ratio; also: % is scaled to controls: 0 for no effect and ±100 for the full control effect). A digest of the protocol:
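Compounds tested in titration against 10 nM R1881 in AR-responsive bla reporter HEK 293 cells; CCF4 fluorescence (460/530 nm) after 16 h exposure gave IC50 and efficacy.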

Test [12] addresses Bile acid receptor (Homo sapiens) (UniProt Q96RI1). As to the kind of experiment: qHTS assay for small molecule antagonists of farnesoid X receptor signaling (AID 588526; calls by dose curve; also: % is scaled to controls: 0 for no effect and ±100 for the full control effect). A digest of the protocol: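 Antagonist mode: titrated compounds tested against chenodeoxycholic acid stimulation (normalized to 50 uM CDCA and DMSO) in GeneBLAzer HEK293T cells for 16 h. Beta-lactamase read by CCF4 fluorescence; IC50 from Hill fits.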

For test [13], the target named is Glucocorticoid receptor (Homo sapiens) (UniProt P04150). Put plainly: qHTS assay for small molecule agonists of glucocorticoid receptor signaling (AID 588532; active = well fitted curve in the direction sought with a large enough effect in the signal ratio, with a control signal flat; the % refers to the signal ratio;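 also: 100% = dexamethasone at 0.1 µM and 0% = DMSO only wells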). To be noted: HeLa MMTV-bla, beta-lactamase ratio, agonist, 18 h; stronger effect = higher value; percent of dexamethasone control, DMSO zero. In a few lines:
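MMTV-bla HeLa beta-lactamase reporter cells in 1% charcoal/dextran FBS medium, compounds up to 92 uM for 18 h at 37 C, CCF4 readout; normalized to 0.1 uM dexamethasone (100%), EC50 and efficacy from Hill fits.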

Test [14] in a line: qHTS assay for small molecule antagonists of peroxisome proliferator-activated receptor delta signaling (AID 588535; active = well fitted inhibition curve with a large enough effect in the signal ratio, with a control signal flat, not every such curve was filed as active; the % refers to the signal ratio;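 as to max response: cells co-treated with a PPAR-delta agonist as stimulator during compound exposure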). The settings on record: HEK293T PPARd-UAS-bla, beta-lactamase FRET ratio, 18 h; 460 nm channel. A digest of the protocol: (§1)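 Fluorescence from CCF4-loaded GeneBLAzer PPAR-delta-UAS-bla HEK293T cells (2 hrs RT loading) quantified reporter inhibition after an 18 hr, 37 C compound exposure across a titration.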

Test [15] has as its target Peroxisome proliferator-activated receptor delta (Homo sapiens) (UniProt Q03181). Described as above. A digest of the protocol: as §1
The target in test [16] is Peroxisome proliferator-activated receptor gamma (Homo sapiens) (UniProt P37231). As to the kind of experiment: qHTS assay for small molecule agonists of peroxisome proliferator-activated receptor gamma signaling (AID 588536; active = well fitted curve in the direction sought with a large enough effect in the signal ratio, with a control signal flat, not every such curve was filed as active; the % refers to the signal ratio;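 also: 0% = DMSO basal wells and 100% = rosiglitazone at 2 µM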). A digest of the protocol:
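Beta-lactamase reporter read-out: CCF4 fluorescence (ex 405, em 460/530 nm) after 2 h at RT. HEK293 GeneBLAzer cells were treated for 16 h at 37 C. Hill fits gave EC50 and efficacy versus 2 uM rosiglitazone (100%) and DMSO (0%).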

Test [17] has as its target Vitamin D3 receptor (Homo sapiens) (UniProt P11473). As to the kind of experiment: qHTS assay for small molecule antagonists of vitamin D receptor signaling (AID 588541; calls by dose curve). A digest of the protocol: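 VDR-UAS-bla HEK293T cells in 2% charcoal-stripped FBS were stimulated with 1-alpha,25-dihydroxyvitamin D3 (3 nM final) plus compound for 16 h at 37 C. The beta-lactamase CCF4 readout was normalized to 50 nM agonist and DMSO, and Hill fits gave IC50.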

For test [18] the target is unchanged. As to the kind of experiment: qHTS assay for small molecule agonists of vitamin D receptor signaling (AID 588543; calls by dose curve;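 also: 0% = DMSO basal and 100% = reference agonist control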). In a few lines:
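Measured: β-lactamase reporter activity (CCF4, 405 nm excitation, 460/530 nm emission) in HEK293T VDR-UAS-bla cells after 16 h compound exposure at 37 °C. Normalization against 50 nM 1α,25-dihydroxyvitamin D3 and DMSO; Hill-fit EC50.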

In test [19] the target is Luciferin 4-monooxygenase (Photinus pyralis) (UniProt P08659). As to the kind of experiment: Biochemical firefly luciferase enzyme assay for NPC (AID 624030; active = well fitted curve in the direction sought with a large enough effect; an effect the other way counts as inactive or inconclusive;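 also: purified P. pyralis luciferase at 10 nM with luciferin and ATP substrate; 0% = DMSO and -100% = full luciferase inhibition by PTC124 control; nearly all actives have a fitted effect of over 70% in size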). In a few lines: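 Purified P. pyralis luciferase at 10 nM in 50 mM Tris Acetate (final), luminescence read within 5 minutes of enzyme addition to compounds. Activity normalised to PTC124 versus DMSO; concentration-response curves classed by r2, magnitude and activity.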

Test [20] can be described thus: qHTS assay for environmental chemicals that activate the Aryl hydrocarbon Receptor (AhR) signaling pathway (AID 651777; active = well fitted curve in the direction sought with a large enough effect; an effect the other way counts as inactive or inconclusive; also: % of control where 0% means no effect; nearly all actives have a fitted effect of over 15% in size). The settings on record: 1A2-DRE human hepatoma cells, luciferase, 24 h; activation: stronger effect = higher value. In a few lines:
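Human hepatoma 1A2-DRE cells, stably carrying a dioxin response element and CYP1A2 promoter driving luciferase, were exposed to compounds for 24 hr at 37 C and 5% CO2. Luciferase signal was then read after 30 min One-Glo at room temperature.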

Test [21] in a line: qHTS assay for small molecule agonists of the antioxidant response element (ARE) signaling pathway measured by Nrf2-dependant transcriptional activity (AID 720636; active = well fitted curve in the direction sought with a large enough effect in the repeat runs; an effect the other way counts as inactive or inconclusive; also: % of control where 0% means no effect). In a few lines: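 ARE-luc HepG2 cells carrying an Nrf2-responsive luciferase reporter were plated in medium with 1% dialyzed FBS, left 6 hr at 37 C to attach, then exposed to compound for 16 hr. Luciferase luminescence was read after ONE-Glo addition.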

Test [22] is described as follows: qHTS assay for small molecule agonists of the antioxidant response element (ARE) signaling pathway measured by Nrf2-dependant transcriptional activity - cell viability counter screen (AID 720653; active = well fitted curve in the direction sought with a large enough effect in the repeat runs; an effect the other way counts as inactive or inconclusive; also: % is scaled to controls: 0 for no effect and ±100 for the full control effect). The settings on record: ARE-bla HepG2 viability, CellTiter-Glo ATP luminescence, 16 h; max response: stronger effect = lower value. A digest of the protocol: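 ARE-bla HepG2 cells treated with compounds for 16 h at 37C; this counter screen measures viability as intracellular ATP by CellTiter-Glo luminescence after 30 min at room temperature.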

Test [23] is described as follows: qHTS assay for cell viability of HEK293 cells (AID 743288; active = well fitted curve in the direction sought with a large enough effect; an effect the other way counts as inactive or inconclusive; also: % is scaled to controls: 0 for no effect and ±100 for the full control effect; nearly all actives have a fitted effect of over 50% in size). To be noted: ATP luminescence (CellTiter-Glo), 18 h; max response: stronger effect = lower value. A digest of the protocol: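 HEK293, 18 h, 37 C, ATP luminescence. Cells at 2,000/well were allowed at least 5 h to settle before dosing; CellTiter-Glo developed 30 min at RT.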
Test [24] can be described thus: qHTS assay for cell viability of the p53RE-bla HCT-116 cell line (AID 743292; active = well fitted curve in the direction sought with a large enough effect; an effect the other way counts as inactive or inconclusive; also: % is scaled to controls: 0 for no effect and ±100 for the full control effect; nearly all actives have a fitted effect of over 55% in size). In a few lines:
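CellSensor p53RE-bla HCT-116 cells, 4,000/well, preincubated 5 h at 37 C, then exposed to compounds in DMSO for 16 h at 37 C. Viability read as CellTiter-Glo luminescence (intracellular ATP) after 30 min at room temperature.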

Test [25] has as its target Nuclear receptor subfamily 1 group I member 2 (Rattus norvegicus) (UniProt Q9R1A7). Put plainly: qHTS assay for small molecule activators of the rat pregnane X receptor (rPXR) signaling pathway (AID 651751; call rule not given here; also: 0% is about no effect). To be noted: rPXR reporter cells, luciferase (One-Glo), 24 h.
A short description of test [26]: qHTS assay for small molecule activators of the human pregnane X receptor (PXR) signaling pathway (AID 720659; call rule not given here; also: 0% is about no effect).

Chain of Glucocorticoid receptor (Homo sapiens) (P04150 whole entry, looked up, the tested form may be a part): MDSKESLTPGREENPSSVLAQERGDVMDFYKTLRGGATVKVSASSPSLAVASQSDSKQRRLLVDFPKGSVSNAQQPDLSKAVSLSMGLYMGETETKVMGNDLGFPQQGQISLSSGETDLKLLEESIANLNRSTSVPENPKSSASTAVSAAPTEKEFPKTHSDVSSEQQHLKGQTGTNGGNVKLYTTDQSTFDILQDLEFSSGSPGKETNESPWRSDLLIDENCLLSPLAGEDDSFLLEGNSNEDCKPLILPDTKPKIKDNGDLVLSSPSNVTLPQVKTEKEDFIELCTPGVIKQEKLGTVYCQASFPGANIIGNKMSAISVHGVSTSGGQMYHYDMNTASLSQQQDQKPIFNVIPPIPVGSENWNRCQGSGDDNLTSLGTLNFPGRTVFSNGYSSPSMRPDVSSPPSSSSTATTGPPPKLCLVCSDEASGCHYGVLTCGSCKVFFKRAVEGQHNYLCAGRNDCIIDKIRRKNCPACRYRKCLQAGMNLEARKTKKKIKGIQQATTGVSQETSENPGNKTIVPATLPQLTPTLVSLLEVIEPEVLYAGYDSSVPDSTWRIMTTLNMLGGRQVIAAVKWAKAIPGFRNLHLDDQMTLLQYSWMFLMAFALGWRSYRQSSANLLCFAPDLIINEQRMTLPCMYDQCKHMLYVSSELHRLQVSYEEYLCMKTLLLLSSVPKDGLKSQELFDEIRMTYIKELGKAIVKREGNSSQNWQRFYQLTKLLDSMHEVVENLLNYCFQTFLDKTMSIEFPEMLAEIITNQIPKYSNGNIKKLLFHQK
Chain of Vitamin D3 receptor (Homo sapiens) (P11473 whole entry, looked up): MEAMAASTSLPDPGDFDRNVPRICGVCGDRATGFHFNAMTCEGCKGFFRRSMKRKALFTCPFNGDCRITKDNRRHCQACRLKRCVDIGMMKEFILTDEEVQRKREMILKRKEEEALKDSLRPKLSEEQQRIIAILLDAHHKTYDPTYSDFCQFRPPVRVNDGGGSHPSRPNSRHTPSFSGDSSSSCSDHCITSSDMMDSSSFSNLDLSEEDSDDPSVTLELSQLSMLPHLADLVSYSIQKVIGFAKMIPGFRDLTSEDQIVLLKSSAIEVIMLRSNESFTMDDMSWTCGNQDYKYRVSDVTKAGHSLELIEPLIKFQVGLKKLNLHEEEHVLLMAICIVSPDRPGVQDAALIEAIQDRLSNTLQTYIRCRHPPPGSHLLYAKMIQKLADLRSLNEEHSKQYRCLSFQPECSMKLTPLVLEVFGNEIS
Chain of Ubiquitin carboxyl-terminal hydrolase 1 (Homo sapiens) (O94782 whole entry, looked up): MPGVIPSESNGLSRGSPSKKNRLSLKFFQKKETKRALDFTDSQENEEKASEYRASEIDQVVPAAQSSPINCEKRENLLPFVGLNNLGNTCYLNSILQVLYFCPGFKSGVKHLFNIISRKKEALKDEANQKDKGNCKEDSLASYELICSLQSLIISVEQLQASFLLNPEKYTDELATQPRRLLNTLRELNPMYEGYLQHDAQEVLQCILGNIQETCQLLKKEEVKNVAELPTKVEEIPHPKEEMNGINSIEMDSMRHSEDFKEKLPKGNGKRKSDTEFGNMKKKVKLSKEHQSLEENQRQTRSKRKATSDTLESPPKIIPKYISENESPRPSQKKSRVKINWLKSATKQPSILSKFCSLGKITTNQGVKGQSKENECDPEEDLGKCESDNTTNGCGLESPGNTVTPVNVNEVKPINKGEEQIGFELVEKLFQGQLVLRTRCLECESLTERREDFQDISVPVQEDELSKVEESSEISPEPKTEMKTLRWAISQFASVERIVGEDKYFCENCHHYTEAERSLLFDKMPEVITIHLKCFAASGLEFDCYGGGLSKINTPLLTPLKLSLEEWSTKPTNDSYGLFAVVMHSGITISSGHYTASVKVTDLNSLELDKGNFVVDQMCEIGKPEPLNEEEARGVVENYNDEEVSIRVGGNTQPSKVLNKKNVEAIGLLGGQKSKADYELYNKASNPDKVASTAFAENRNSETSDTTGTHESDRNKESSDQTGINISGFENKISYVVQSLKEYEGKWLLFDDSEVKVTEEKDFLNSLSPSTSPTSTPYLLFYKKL
Chain of Bile acid receptor (Homo sapiens) (Q96RI1 whole entry, looked up): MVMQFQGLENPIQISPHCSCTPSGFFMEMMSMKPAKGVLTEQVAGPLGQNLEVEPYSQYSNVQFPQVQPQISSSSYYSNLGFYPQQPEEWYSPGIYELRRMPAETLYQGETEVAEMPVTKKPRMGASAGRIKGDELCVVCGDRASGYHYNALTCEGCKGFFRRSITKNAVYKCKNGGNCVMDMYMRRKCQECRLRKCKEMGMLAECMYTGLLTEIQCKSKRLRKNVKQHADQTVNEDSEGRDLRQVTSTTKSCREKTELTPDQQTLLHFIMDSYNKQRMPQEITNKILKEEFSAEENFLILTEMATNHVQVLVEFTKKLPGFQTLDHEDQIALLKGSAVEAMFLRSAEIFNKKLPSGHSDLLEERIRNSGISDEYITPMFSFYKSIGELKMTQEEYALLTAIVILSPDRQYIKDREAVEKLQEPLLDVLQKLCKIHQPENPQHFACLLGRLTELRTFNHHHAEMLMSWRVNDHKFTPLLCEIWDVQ
Chain of Estrogen receptor (Homo sapiens) (P03372 whole entry, looked up): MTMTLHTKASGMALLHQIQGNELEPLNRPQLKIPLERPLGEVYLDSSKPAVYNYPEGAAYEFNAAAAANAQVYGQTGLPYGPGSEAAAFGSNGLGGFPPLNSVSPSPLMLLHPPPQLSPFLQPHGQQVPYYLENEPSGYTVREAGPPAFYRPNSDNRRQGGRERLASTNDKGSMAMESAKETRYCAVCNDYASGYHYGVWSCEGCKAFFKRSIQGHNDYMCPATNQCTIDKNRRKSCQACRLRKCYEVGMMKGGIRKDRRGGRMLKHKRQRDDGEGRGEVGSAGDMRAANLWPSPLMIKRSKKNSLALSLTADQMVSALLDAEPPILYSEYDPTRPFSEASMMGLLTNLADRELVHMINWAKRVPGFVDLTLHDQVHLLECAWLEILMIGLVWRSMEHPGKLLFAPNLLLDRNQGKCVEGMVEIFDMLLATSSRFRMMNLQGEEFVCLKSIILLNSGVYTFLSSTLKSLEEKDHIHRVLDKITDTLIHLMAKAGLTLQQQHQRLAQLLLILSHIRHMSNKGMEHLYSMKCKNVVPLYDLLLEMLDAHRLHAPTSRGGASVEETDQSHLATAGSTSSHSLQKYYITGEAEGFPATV
Chain of Cytochrome P450 3A4 (Homo sapiens) (P08684 whole entry, looked up): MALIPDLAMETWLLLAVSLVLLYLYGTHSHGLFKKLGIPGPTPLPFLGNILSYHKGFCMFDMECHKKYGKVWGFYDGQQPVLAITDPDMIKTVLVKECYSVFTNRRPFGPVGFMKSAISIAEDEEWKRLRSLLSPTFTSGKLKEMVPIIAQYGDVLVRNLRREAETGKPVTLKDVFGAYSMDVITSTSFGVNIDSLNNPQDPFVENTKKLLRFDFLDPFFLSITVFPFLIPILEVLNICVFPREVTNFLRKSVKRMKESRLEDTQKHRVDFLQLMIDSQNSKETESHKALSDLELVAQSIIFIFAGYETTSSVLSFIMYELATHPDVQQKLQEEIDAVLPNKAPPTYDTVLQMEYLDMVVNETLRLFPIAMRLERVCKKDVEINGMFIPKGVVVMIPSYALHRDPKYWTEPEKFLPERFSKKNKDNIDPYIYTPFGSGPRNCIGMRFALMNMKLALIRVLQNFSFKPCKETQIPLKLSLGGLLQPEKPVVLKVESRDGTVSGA
Chain of Nuclear receptor subfamily 1 group I member 2 (Rattus norvegicus) (Q9R1A7 whole entry, looked up): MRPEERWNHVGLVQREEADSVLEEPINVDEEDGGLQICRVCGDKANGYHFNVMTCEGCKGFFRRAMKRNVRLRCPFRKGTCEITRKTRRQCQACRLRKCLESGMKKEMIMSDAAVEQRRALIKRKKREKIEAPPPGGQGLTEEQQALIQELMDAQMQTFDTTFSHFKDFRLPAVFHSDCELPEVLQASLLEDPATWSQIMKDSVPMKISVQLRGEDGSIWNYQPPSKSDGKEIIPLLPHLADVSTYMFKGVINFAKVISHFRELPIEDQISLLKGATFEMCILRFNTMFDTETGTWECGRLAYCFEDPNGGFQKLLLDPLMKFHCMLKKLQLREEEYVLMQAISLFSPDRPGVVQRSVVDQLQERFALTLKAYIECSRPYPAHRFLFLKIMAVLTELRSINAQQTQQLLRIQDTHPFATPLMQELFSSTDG
Chain of Peroxisome proliferator-activated receptor delta (Homo sapiens) (Q03181 whole entry, looked up): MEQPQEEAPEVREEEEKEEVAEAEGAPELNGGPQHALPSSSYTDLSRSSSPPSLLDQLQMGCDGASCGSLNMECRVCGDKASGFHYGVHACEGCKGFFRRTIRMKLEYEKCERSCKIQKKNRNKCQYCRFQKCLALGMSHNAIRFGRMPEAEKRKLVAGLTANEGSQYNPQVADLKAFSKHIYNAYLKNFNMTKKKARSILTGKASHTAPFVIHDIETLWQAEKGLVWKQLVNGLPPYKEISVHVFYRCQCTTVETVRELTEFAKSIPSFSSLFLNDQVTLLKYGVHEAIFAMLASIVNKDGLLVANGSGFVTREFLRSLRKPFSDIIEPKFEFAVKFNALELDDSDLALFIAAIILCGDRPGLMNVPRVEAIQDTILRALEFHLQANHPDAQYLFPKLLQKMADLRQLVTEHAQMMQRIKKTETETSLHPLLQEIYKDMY
Chain of Luciferin 4-monooxygenase (Photinus pyralis) (P08659 whole entry, looked up): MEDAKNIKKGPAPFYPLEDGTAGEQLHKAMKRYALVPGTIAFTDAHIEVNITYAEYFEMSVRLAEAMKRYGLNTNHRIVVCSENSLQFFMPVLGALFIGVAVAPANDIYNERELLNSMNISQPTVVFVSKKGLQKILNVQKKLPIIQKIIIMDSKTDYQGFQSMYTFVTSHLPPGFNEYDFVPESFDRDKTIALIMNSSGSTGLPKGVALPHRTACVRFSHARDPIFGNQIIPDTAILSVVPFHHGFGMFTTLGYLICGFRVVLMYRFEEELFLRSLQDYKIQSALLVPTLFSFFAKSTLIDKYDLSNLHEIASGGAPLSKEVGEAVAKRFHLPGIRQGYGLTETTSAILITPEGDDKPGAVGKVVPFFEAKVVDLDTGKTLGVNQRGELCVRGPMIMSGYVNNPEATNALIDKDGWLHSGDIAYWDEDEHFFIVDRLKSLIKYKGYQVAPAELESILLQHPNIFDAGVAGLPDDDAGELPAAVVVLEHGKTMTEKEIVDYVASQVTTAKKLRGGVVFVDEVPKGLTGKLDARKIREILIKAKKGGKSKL

Consider `Cc1cc(C(C)(C)CC(C)(C)C)ccc1OCCOCC[N+](C)(C)Cc1ccccc1`, for which, in test [1], the activity change, negative = inhibition was 18.1% (inactive). Moreover, the activity, negative = inhibition in test [2] is 4.17% (inactive). The Potency in test [3] is > 20.6 µM (inactive); in test [4] it was > 20.6 µM (inactive); in [9], 35.5 µM (active). The Potency result in [5], in test [6], in [7], in test [8], in [12] and in [17] was “inactive” throughout. Also, the Potency entry in test [19], in test [21] and in [24] was “inactive” each time. Moreover, the outcome in [10], in test [11], in test [15], in test [16], in test [18] and in [26] was inactive. Moreover, the activation in test [13] was -7.21% (inactive); in test [20], 0.146% (inactive). The max response is 14.2% in [14], -8.26% (inactive) in test [22], -29.5% (inactive) in [23] and -12.4% (inactive) in test [25].

Take `CCOC(=O)c1cc2c(=O)n3cccc(C)c3nc2n(CCc2ccccc2)c1=N`: the activity change, negative = inhibition in test [1] is 9.31% (inactive). Moreover, the activity, negative = inhibition in test [2] is 29.4% (inactive). For the same compound, the Potency in test [3] was > 20.6 µM (inactive).

As to `CCOC(=O)C1=C(CSc2nc(-c3ccncc3)ccc2C#N)OC(N)=C(C#N)C1c1cccnc1` (stereo not drawn), the activity change, negative = inhibition in test [1] is 20.1% (inactive). Besides, the activity, negative = inhibition in test [2] is -14.4% (inactive). Also, the Potency in [3] is > 20.6 µM (inactive).

Consider `C=CCOc1ccc(/C(O)=C2\C(=O)C(=O)N(CCN(C)C)C2c2cccs2)cc1` (stereo not drawn), for which the activity change, negative = inhibition in test [1] is -5.42% (inactive). Also, in test [2], the activity, negative = inhibition was -3.79% (inactive). In test [3], the Potency was > 20.6 µM (inactive).

`NC(Cc1ccc(Oc2ccc(O)cc2)cc1)C(=O)O` (stereo not drawn): the activity change, negative = inhibition in test [1] was -2.36% (inactive). For the same compound, in test [2], the activity, negative = inhibition was -1.48% (inactive). Besides, the Potency in test [3] is > 20.6 µM (inactive).
